High-throughput results from PubChem.
Shown are actives, neighbours in structure and some others; about 2.3% of the full set was active somewhere.
ABHD5-PLIN5 inh: inhibitors of human ABHD5-perilipin-5 interaction. actives 0.78% (n = 360,000). inhibition, % at 4 µM. AID 602281. Q00G26+Q8WTS1. Split G. princeps luciferase complementation, luminescence, 4 h;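 active = inhibition above the mean inhibition across every tested compound plus 3 SD, cut at about 22% in these data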;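 note: 0% = DMSO only wells and the 100% control is not disclosed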
Target sequence (Q00G26 whole entry, looked up): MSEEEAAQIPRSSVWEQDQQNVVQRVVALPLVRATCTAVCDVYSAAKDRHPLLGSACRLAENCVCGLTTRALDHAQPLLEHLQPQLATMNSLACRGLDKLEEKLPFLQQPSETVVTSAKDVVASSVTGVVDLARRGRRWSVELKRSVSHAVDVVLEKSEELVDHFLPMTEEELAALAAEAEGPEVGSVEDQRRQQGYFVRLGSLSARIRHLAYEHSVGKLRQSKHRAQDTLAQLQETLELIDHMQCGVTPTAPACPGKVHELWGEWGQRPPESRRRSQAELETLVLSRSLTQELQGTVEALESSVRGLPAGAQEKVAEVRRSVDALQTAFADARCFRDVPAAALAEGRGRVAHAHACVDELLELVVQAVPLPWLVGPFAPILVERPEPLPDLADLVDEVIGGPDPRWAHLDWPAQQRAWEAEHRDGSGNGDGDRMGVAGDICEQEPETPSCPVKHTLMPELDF
Target sequence (Q8WTS1 whole entry, looked up): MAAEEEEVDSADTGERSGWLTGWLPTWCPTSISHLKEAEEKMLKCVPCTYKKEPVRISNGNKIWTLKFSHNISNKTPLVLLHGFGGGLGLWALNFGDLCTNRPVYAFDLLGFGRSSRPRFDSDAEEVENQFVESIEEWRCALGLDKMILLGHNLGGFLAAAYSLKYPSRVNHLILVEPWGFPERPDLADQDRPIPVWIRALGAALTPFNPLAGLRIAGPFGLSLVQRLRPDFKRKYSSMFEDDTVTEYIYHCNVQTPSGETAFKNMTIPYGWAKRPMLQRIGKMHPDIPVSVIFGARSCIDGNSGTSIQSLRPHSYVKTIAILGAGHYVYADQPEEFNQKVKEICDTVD
NTR1 ag: NTR1 (human) agonism | AID 493036 | actives 0.17% (n = 330,000) | activation, % at 20 µM | NTR1-U2OS beta-arrestin-GFP spot imaging, agonist mode | P30989;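 active = activation at or above 40% of the spot to cytoplasm intensity ratio, with at least 20 cells analyzed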;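 note: 0% = DMSO without peptide and 100% = 100 nM NTR1 peptide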
Granule exo inh: blocks lytic granule exocytosis; inhibition, % at 10 µM; AID 651702; TALL-104 LAMP-1 surface exposure, flow cytometry; cells stimulated with thapsigargin and PMA; actives 0.66% (n = 360,000);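 active = inhibition above about 55%, limit read from the data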
Beta2AR agonist: human beta-2 adrenergic receptor agonism by FAP; P07550; Am2.2-beta2AR cells, FAP receptor internalization, flow cytometry; response, % (concentration not given with the values); actives 0.43% (n = 340,000);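 active = response above a set limit, near 3 SD of response in nonfluorescent compounds, cut at about 42% in these data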
HTR2A ag: mouse HTR2A agonism via beta-arrestin recruitment | actives 0.66% (n = 360,000) | AID 624169 | activation, % at 7.6 µM | P35363 | CHO-K1 mHTR2A beta-arrestin complementation, luminescence; percent of 30 µM serotonin response;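 active = activation above a run cutoff, the mean activation of all tested compounds plus 3 SD, cut at about 14% in these data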;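 note: 0% = plate median of compound wells and 100% = 30 µM serotonin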
Numbers without * were called inactive; i = inactive; . = not tested or not shown.

SMILES | ABHD5-PLIN5 inh | NTR1 ag | Granule exo inh | Beta2AR agonist | HTR2A ag
N#Cc1c(C(F)(F)F)cc(-c2cccs2)nc1SCc1cccnc1 | 7 | 7 | -2 | -12 | 17*
O=C(Nc1ccc(Cl)c(C(F)(F)F)c1)c1ccncc1 | 0 | 2 | -4 | 7 | -2
CC1CCCC(N2CCN(S(=O)(=O)c3ccccc3)CC2)C1 (stereo not drawn) | -4 | -1 | -12 | 7 | 1
CCOCCCNCc1ccc(OC)cc1 | 3 | 1 | 3 | 0 | 0
CC(C)c1ccc(N(C(=O)CNC(=O)c2ccco2)C(C(=O)NC2CCCC2)c2cccnc2)cc1 (stereo not drawn) | 0 | -2 | 14 | -9 | 0
CCN1/C(=C/c2ccc3cc(C)cc(C)c3[n+]2CC)Sc2cc(C)ccc21 | 8 | . | 77* | i | 1
Cc1ccc2nc(-c3ccc(NC(=S)NCC(C)(C)CN(C)C)cc3)sc2c1 | 21 | . | 56* | 10 | -12
Clc1cccc(CNc2nc(-c3cccnc3)nc3ccccc23)c1 | 4 | 18 | 99* | -13 | 0
CC1=CN2C(=N)/C(=C/c3ccc([N+](=O)[O-])o3)C(=O)N=C2S1 | 6 | . | 80* | -497 | 0
NC(=O)c1ccc[n+](CC(=O)Nc2ccccc2C(=O)O)c1 | 7 | 1 | 8 | 2 | -3
COC1=CC(=O)c2nc(Cl)ccc2C1=O | 18 | . | 86* | . | -1
COC1=C(Nc2ccccc2OC)C(=O)c2ccccc2C1=O | -14 | 5 | -1 | -33 | 12
CC1(NC(=S)N(CCO)CCO)CCS(=O)(=O)C1 (stereo not drawn) | -7 | 0 | 2 | 11 | -3
CSc1nn2cc(CCN3CCOCC3)c(-c3ccc(F)cc3)nc2c1C#N | 0 | 2 | 0 | 9 | 2
O=C(Cn1cc(C(=O)C(F)(F)F)c2ccccc21)N1CCOCC1 | -5 | -1 | -7 | 0 | 2
O=C(CN(C(=O)c1ccc(Cl)cc1)N1C(=O)C2C3C=CC(C3)C2C1=O)c1cccs1 (stereo not drawn) | -1 | 0 | 5 | 5 | 3
CCCCS(=O)(=O)/C=C\C=C/S(=O)(=O)CCCC | 84* | 16 | 43 | 40 | -4
Cc1cc(NC(=O)CSc2nc3sc(C)c(C)c3c(=O)n2C2CCCC2)no1 | 1 | 1 | -1 | 1 | 17*
O=C(N/N=C/c1ccc(-c2ccc([N+](=O)[O-])cc2)o1)[C@H]1C[C@@H]1c1ccccc1 | 0 | 2 | 62* | 17 | -4
C=CCSc1nnc(CNS(=O)(=O)c2ccc(C)cc2)n1C | -4 | -1 | 3 | -2 | -1
CCC1CCCCN1C(=O)COc1ccc(S(=O)(=O)N2CCOCC2)cc1Cl (stereo not drawn) | -5 | 0 | -5 | 1 | -1
Cc1ccc(S(=O)(=O)/N=C2\C=C(Nc3ccc(O)cc3)C(=O)c3ccccc32)cc1 | -6 | 30 | . | 74* | -11
O=C(NCCS(=O)(=O)N1CCN(c2ccccc2F)CC1)c1cccc(Br)c1 | -8 | 1 | -1 | -2 | -7
Cc1cc(C(=O)Nc2c(F)cc(F)cc2Br)c(C)o1 | 23* | 1 | 3 | 7 | 2
COc1ccc(C(=O)/C=C/C(=O)N(CC(=O)NC2CCCCC2)Cc2ccccc2OC)c(O)c1 | 3 | . | 41 | 95* | 1
SMILES | ABHD5-PLIN5 inh | NTR1 ag | Granule exo inh | Beta2AR agonist | HTR2A ag
Cc1ccc(-n2sc3ccccc3c2=O)cc1S(=O)(=O)N1CCCCC1 | 104* | 1 | -4 | 5 | 17*
Cc1ccc(-n2c(SCC(=O)NC3CCS(=O)(=O)C3)nc3ccccc3c2=O)cc1C (stereo not drawn) | 4 | 1 | -1 | 5 | -3
CCOc1ccc2oc(C(=O)O)c(C)c2c1 | -3 | -1 | 4 | 3 | -1
COc1cccc(/C=C2\SC(=S)NC2=O)c1OS(=O)(=O)c1ccc(NC(C)=O)cc1 | -3 | 0 | -12 | 77* | 1
COc1ccc(C(=O)/C=C/C(=O)N(CC(=O)NC2CCCCC2)CC2CCCO2)c(O)c1 (stereo not drawn) | 66* | 23 | 34 | 112* | -10
CCN(CC(=O)NCc1cccs1)C(=O)/C=C/c1cc(OC)c(OC)c(OC)c1 | -2 | 4 | -5 | -3 | 0
Oc1ccc(/C=N/Nc2ccnc3cc(Cl)ccc23)c(O)c1O | -17 | 0 | -1 | 106* | -9
Cc1cccc(N2CCN(c3nc4ccccc4n4cnnc34)CC2)c1C | -1 | 37 | 2 | 42* | 1
Cc1ccccc1Nc1nc(N)nc(CN(C)Cc2ccccc2Cl)n1 | 3 | 6 | 0 | -9 | -1
O=[N+]([O-])c1cccc(SSc2cccc([N+](=O)[O-])c2)c1 | 36* | . | -4 | 3 | 1
CSc1ncc(CN2CCCC(C(=O)Nc3ccc(-c4ccco4)cc3)C2)cn1 (stereo not drawn) | 35* | 0 | 1 | 14 | 4
CC(=O)Nc1ccc(S(=O)(=O)N2CCC(NC(=O)C(Cc3cccn3C)NC(C)=O)CC2)cc1 (stereo not drawn) | 23* | 1 | 6 | 11 | 10
CCN(CC)c1ccc(/C=N/NC(=O)c2ccc3nc[nH]c3c2)c(O)c1 | -1 | 2 | 67* | 18 | -2
COc1ccc2c(c1OC)C(=O)OC2Nc1nc(-c2cc3ccccc3oc2=O)cs1 (stereo not drawn) | 1 | -1 | 79* | 12 | 5
CC(C)N(Cc1ccccc1)C(=O)CN1C(=O)NC2(CCCC2)C1=O | 0 | -1 | 2 | -5 | 5
Cc1cccc(/C=N/NC(=O)c2cc(-c3cccnc3)nc3c2c(C)nn3-c2ccccc2)c1 | 3 | 1 | 34 | 103* | 4
Cc1nc([N+](=O)[O-])c(Br)n1Cc1ccccc1 | 15 | 3 | -4 | 12 | 3
CCCCn1c(NC(=O)c2ccccc2Cl)c(C#N)c2nc3ccccc3nc21 | -52 | 18 | 63* | 3 | 8
Cn1c(=O)c2ccccc2n2c(CCl)nnc12 | 23* | 0 | -7 | 9 | 8
[O-]/C(=C(\C(=S)NCCN1CCOCC1)[n+]1ccccc1)c1ccc(Cl)s1 | -2 | 0 | -1 | -1 | 1
CC1(C(=O)NS(=O)(=O)c2cccc(Cl)c2)CCN1C(=O)Cc1cc(F)ccc1F (stereo not drawn) | 0 | . | -7 | . | 2
CC(=O)Nc1ccc(NC(=O)C(C)OC(=O)CNS(=O)(=O)/C=C/c2ccc(C)cc2)cc1 (stereo not drawn) | 4 | 0 | 2 | 1 | 4
Cc1nn(-c2ccccc2)c(C)c1/C=N/NC(=O)c1cc(-c2ccccc2)n[nH]1 | -3 | 6 | 18 | 68* | -3
Cc1nn(C)c(C)c1NC(=O)c1cc2nc(-c3ccco3)cc(C(F)(F)F)n2n1 | 3 | 0 | 2 | -11 | -2
C/C(=N\Nc1ccc(Cl)c(C(=O)O)c1)c1ccccn1 | -3 | 2 | -7 | 0 | -3
SMILES | ABHD5-PLIN5 inh | NTR1 ag | Granule exo inh | Beta2AR agonist | HTR2A ag
Cc1cccc2sc(NNC(=O)c3ccc(S(=O)(=O)N4CCc5ccccc5C4)cc3)nc12 | 23* | 11 | 12 | 22 | 7
c1ccc(-c2nc(-n3nc4ccccc4n3)nc3ccccc23)cc1 | -1 | 15 | 65* | 11 | 2
CCCN(Cc1ccccc1)C(=S)Nc1ccc(SC(F)F)cc1 | -7 | . | 90* | -2 | -8
COc1ccc(N=C2S/C(=C\c3ccc(N4CCOCC4)o3)C(=O)N2CCc2c[nH]c3ccccc23)cc1 | 72* | -3 | 82* | -499 | 1
COC(=O)c1ccc(Cn2nnc3c(=O)[nH]c(C4CCN(S(=O)(=O)c5ccc(F)cc5)CC4)nc32)cc1 | 7 | 3 | 7 | 14 | 2
Cc1ccc(-c2nc3c(Cl)cc(C(F)(F)F)cn3c2Cc2ccccc2C(F)(F)F)cc1 | -4 | . | -12 | . | 2
Cn1nc([N+](=O)[O-])c(C(C#N)c2nc3ccccc3n2C)c(Cl)c1=O (stereo not drawn) | 9 | 5 | 71* | 1 | -4
